Measurements as given in PubChem BioAssay (NCATS).
Records with an inconclusive call do not appear. Active and inactive are the calls of the source. Unless noted, calls come from the whole dose curve; as a rule, active = well fitted curve in the direction sought with a large enough effect; inconclusive = small, poorly fitted or top-dose-only effect, or another doubt; inactive = no such curve, though single readings can be large; an effect the other way counts as inactive or inconclusive.

Columns and labels:
[1] = molecular target: Lysosomal acid glucosylceramidase (Homo sapiens) (UniProt P04062); assay: Glucocerebrosidase-p2 (AID 348; in the data active = potency below about 10 µM; note: potency is the fitted concentration of half-maximal effect); conditions: purified GBA, blue fluorogenic substrate, 40 min
Lysosomal acid glucosylceramidase (Homo sapiens), sequence (P04062 whole entry, looked up): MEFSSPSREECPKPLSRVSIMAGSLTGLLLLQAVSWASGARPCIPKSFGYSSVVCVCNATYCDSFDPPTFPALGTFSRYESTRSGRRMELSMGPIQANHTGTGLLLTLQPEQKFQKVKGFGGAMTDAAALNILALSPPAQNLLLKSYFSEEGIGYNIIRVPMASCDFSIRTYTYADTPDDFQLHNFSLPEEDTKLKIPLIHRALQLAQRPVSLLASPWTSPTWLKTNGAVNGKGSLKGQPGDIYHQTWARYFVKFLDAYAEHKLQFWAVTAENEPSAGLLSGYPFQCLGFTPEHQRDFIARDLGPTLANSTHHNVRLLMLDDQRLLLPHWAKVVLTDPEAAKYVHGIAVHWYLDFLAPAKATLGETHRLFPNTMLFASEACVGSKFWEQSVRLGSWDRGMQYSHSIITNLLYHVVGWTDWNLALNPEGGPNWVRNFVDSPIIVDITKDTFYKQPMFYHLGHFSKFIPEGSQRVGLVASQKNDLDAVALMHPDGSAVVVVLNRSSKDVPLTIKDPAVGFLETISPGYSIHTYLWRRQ
Outline: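 Compounds titrated from 0.6 nM upwards against 0.2 nM enzyme in pH 5.9 citric acid/KH2PO4, taurocholate, tween-20; blue fluorogenic substrate 80 uM, 40 min room temperature, stopped and read Ex 365/Em 440 for AC50.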

[2] = molecular target: Cytochrome P450 1A2 (Homo sapiens) (UniProt P05177); assay: p450-cyp1a2 (AID 410; calls by dose curve; note: potency is the fitted concentration of half-maximal effect;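 for activity change, negative = inhibition: -100% = full effect of reference inhibitor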); conditions: recombinant CYP1A2, luciferin-ME demethylation, luminescence; series mostly up to 57 µM
Cytochrome P450 1A2 (Homo sapiens), sequence (P05177 whole entry, looked up): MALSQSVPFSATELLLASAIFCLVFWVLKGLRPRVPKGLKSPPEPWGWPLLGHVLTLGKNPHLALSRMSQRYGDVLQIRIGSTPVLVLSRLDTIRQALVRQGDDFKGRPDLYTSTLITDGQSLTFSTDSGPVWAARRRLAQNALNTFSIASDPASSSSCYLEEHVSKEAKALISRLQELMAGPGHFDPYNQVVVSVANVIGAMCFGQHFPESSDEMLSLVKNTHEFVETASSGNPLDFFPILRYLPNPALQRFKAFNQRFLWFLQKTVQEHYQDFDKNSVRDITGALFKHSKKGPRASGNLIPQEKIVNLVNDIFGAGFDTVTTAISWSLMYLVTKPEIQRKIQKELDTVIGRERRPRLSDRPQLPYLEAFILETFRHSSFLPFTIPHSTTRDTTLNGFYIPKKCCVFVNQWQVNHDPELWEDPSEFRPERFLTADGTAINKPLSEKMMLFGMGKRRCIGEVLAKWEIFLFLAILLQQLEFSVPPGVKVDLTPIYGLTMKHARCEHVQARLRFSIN
Outline: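 Luminescent readout of luciferin formed from Luciferin-ME by human CYP1A2; data normalized against complete inhibition by 57 uM furafylline. Enzyme 20nM, substrate 100uM at Km, 100mM KPO4 buffer, 60 min reaction at room temperature.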

[3] = NFAT Signaling Pathway (AID 444; active = well fitted curve in either direction with a large enough effect, not every such curve was filed as active;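 note: carbachol stimulus at about its EC50 of 1 µM final; % is set by controls: 0 for no effect and ±100 for the full control effect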); conditions: Jurkat NFAT-bla M1, carbachol, beta-lactamase ratio, 5 h; at 7.69 µM (top of the series) unless noted
Outline: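 Jurkat cells carrying an NFAT-driven β-lactamase reporter and co-transfected muscarinic M1 receptor were treated with compound plus carbachol (1 uM final, an EC50 level) for 5 h at 37 °C. CCF4 loading followed for 1 h at RT; 460/530 nm ratio gave %activity.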

[4] = Stat Signaling Pathway (AID 446; active = well fitted curve in either direction with a large enough effect, not every such curve was filed as active;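 note: ME-180 cervical cancer cells given 40 pM IL-6 alongside compound; SIE-controlled beta-lactamase reporter measured as 460/530 nm FRET emission ratio; % is set by controls: 0 for no effect and ±100 for the full control effect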); conditions: ME-180 SIE beta-lactamase reporter, IL-6 stimulated, 5 h; at 7.69 µM (top of the series) unless noted
Outline: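 ME-180 cells carrying a SIE-driven beta-lactamase reporter are stimulated with 40 pM IL-6 for 5 h at 37C in the presence of compound. The 460/530 nm FRET substrate ratio is read after 2.5 h at RT. Data are normalised to 300 pM IL-6 and to 125 nM JAK inhibitor controls.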

[5] = molecular target: Glucocorticoid receptor (Homo sapiens) (UniProt P04150); assay: GR-GFP Redistribution (AID 450;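 active = compounds whose dose series gives a full or clear partial fitted curve of increased nuclear translocation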; note: potency is the fitted concentration of half-maximal effect); conditions: U2OS GR-GFP nuclear translocation, laser cytometry, 2 h
Glucocorticoid receptor (Homo sapiens), sequence (P04150 whole entry, looked up, the tested form may be a part): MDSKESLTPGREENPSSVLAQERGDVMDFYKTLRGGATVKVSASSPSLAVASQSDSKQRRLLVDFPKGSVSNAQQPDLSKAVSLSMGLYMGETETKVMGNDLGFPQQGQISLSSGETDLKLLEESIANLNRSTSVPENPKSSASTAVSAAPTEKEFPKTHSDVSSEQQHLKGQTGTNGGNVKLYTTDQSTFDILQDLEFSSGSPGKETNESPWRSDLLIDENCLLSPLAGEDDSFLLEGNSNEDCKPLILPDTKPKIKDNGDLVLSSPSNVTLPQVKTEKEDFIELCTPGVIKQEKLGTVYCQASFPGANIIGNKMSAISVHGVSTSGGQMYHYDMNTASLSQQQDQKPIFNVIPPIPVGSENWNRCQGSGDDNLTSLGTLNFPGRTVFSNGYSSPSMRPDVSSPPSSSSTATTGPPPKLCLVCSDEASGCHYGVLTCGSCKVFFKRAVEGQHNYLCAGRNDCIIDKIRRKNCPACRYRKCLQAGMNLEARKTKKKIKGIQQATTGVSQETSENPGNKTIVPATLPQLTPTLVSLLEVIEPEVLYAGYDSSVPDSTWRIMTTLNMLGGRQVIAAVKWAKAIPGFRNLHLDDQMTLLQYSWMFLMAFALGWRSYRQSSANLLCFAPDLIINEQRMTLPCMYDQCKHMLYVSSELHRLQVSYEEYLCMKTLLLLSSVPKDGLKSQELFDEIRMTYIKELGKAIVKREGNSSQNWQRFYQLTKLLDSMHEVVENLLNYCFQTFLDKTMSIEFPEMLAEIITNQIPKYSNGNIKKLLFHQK

[6] = molecular target: Glucocorticoid receptor (Homo sapiens) (UniProt P04150); assay: GR-EFC Redistribution (AID 451; calls by dose curve; note: potency is the fitted concentration of half-maximal effect); conditions: CHO-K1 GR-EFC translocation, beta-gal luminescence, 2 h
Outline: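 CHO-K1 cells stably expressing nuclear-localized β-gal enzyme acceptor and GR fused C-terminally to the enzyme donor fragment; ligand-driven nuclear translocation restores β-gal by complementation. Compounds titrated up to 46 uM final, 2 h at 37 °C; luminescence read.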

[7] = molecular target: Mitogen-activated protein kinase 10 (Mus musculus) (UniProt Q61831); assay: JNK3 AlphaScreen Assay (AID 530; active = well fitted curve in either direction with a large enough effect, not every such curve was filed as active;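 note: kinase came from lysate of stimulated human HepG2 cells; signal reports phosphorylation of biotinylated GST-cJun 1-79 at Ser73 with 10 µM ATP; % is set by controls: 0 for no effect and ±100 for the full control effect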); conditions: JNK3 lysate, c-Jun phosphorylation; series mostly up to 57.1 µM
Outline: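 Inhibitors reduce antibody binding to phosphorylated biotin-cJun, lowering AlphaScreen luminescence. Lysates from HepG2 cells pre-activated by IL-1beta plus TNF-alpha supplied JNK3; compounds were titrated.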

[8] = molecular target: 3',5'-cyclic-AMP phosphodiesterase 4B (Homo sapiens) (UniProt Q07343); assay: qHTS Assay for Inhibitors of PDE-IV (AID 607; active = well fitted activation curve with a large enough effect in the main read-out, with a control signal flat, not every such curve was filed as active; note: % of control where 0% means no effect); conditions: HEK293 ACTOne CNG channel cells, membrane potential fluorescence; series mostly up to 22.9 µM
3',5'-cyclic-AMP phosphodiesterase 4B (Homo sapiens), sequence (Q07343 whole entry, looked up): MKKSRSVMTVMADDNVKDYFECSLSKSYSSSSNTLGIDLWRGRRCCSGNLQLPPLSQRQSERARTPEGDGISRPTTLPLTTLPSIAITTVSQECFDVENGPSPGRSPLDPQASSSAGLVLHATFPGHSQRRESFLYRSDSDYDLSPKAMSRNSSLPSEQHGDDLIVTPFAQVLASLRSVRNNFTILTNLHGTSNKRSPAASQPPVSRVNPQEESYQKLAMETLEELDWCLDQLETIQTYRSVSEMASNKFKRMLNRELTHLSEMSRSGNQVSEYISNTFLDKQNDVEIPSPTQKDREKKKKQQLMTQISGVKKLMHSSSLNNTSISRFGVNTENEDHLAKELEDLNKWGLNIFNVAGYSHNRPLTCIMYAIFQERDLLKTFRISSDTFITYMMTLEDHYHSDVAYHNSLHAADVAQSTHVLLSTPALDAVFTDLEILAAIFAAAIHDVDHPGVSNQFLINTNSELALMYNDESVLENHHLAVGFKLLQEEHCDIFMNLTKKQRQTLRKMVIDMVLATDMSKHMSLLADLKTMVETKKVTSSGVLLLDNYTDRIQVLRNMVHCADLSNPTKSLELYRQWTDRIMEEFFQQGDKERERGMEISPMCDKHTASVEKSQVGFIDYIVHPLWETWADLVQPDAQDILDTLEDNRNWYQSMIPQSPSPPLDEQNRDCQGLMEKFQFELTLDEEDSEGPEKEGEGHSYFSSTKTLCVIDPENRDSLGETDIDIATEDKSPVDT
Outline: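 HEK293 ACTOne cells with CNG channel (1000/well), endogenous PDE4; membrane potential dye, compounds up to 22.9 uM final. Fluorescence Ex 535/Em 590; RO 20-1724 (100 uM final) as reference.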

[9] = molecular target: Dual specificity protein kinase CLK4 (Homo sapiens) (UniProt Q9HAZ1); assay: qHTS Assay for Inhibitors of CDC-like Kinase 4 (Kinase-Glo Assay) (AID 1770); conditions: recombinant Clk4, Kinase-Glo ATP depletion luminescence; series mostly up to 66.7 µM; note: nearly all actives have a fitted effect of over 65% in size; note: potency is the fitted concentration of half-maximal effect
Dual specificity protein kinase CLK4 (Homo sapiens), sequence (Q9HAZ1 whole entry, looked up): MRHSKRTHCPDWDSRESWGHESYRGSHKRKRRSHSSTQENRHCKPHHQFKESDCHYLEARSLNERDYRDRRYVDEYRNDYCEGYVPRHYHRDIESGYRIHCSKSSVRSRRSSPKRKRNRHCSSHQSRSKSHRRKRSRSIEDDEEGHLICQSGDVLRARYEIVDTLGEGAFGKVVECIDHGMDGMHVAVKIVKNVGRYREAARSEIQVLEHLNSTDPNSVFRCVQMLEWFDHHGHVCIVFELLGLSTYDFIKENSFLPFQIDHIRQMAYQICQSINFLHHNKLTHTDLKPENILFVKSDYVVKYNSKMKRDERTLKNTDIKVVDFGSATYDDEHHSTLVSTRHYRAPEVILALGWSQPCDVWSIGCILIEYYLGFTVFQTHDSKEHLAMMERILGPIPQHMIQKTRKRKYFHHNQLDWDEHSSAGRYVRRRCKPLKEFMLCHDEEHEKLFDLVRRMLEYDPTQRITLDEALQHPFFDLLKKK
Outline: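 Readout: Kinase-Glo luminescence from ATP left after a 4.5 h room-temperature reaction of 25 nM Clk4 with 100 uM RS peptide and 1 uM ATP (final). Buffer: 25 mM Tris pH 7.5, 10 mM MgCl2.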

[10] = molecular target: Dual specificity protein kinase CLK4 (Homo sapiens) (UniProt Q9HAZ1); assay: qHTS Assay for Inhibitors of CDC-like Kinase 4 (ADP-Glo Assay) (AID 1771); conditions: recombinant CLK4, ADP-Glo luminescence; series mostly up to 80 µM; note: potency is the fitted concentration of half-maximal effect; nearly all actives have a fitted effect of over 70% in size
Outline: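 Luminescence from ADP-Glo reports ADP produced by 25 nM Clk4 acting on 100 uM RS repeat peptide with 1 uM ATP over 1 hr at room temperature; residual ATP is depleted before ADP is converted to ATP for detection.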

[11] = molecular target: Ubiquitin carboxyl-terminal hydrolase 1 (Homo sapiens) (UniProt O94782); assay: Inhibitors of USP1/UAF1: Pilot qHTS (AID 504865); conditions: purified USP1/UAF1, Ub-rhodamine cleavage fluorescence; series mostly up to 54.9 µM;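 note: rhodamine fluorescence freed from ubiquitin-rhodamine substrate followed over time; top concentration of the series differs between compounds; % is set by controls: 0 for no effect and ±100 for the full control effect; nearly all actives have a fitted effect of over 35% in size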
Ubiquitin carboxyl-terminal hydrolase 1 (Homo sapiens), sequence (O94782 whole entry, looked up): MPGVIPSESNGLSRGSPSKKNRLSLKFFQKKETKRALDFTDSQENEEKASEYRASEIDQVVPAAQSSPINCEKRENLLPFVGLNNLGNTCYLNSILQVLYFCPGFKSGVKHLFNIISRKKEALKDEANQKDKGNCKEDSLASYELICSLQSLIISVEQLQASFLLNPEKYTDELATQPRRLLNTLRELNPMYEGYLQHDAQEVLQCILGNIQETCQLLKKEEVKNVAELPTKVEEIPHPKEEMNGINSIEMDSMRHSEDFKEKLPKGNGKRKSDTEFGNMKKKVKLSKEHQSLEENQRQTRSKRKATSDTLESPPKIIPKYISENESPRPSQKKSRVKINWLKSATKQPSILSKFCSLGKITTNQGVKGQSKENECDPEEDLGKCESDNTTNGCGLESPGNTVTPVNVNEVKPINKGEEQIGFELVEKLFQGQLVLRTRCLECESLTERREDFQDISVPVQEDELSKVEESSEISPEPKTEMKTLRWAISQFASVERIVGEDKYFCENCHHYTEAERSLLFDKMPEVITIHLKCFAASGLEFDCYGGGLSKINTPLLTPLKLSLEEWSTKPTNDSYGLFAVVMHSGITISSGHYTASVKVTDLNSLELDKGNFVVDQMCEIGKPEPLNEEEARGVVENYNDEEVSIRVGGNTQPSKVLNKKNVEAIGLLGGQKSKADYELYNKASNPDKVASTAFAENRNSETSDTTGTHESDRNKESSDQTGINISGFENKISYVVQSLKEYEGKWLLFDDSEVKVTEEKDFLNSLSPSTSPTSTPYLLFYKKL
Outline: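 1nM USP1/UAF1 + cpd, 15 min RT; start w/ Ub-Rho 150nM final; kinetic FL 480/540 nm, 6 reads q60 s. Buffer 50mM HEPES pH 7.8, 0.5mM EDTA, 1mM TCEP, 0.01% Tween-20, 0.1 mg/ml BSA.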

[12] = Primary qHTS for small molecule stabilizers of the endoplasmic reticulum resident proteome: Secreted ER Calcium Modulated Protein (SERCaMP) assay (AID 1508630); conditions: SH-SY5Y GLuc-SERCaMP (Gaussia luciferase released on ER calcium loss) secretion, thapsigargin, luminescence; series mostly up to 38.4 µM; note: % is set by controls: 0 for no effect and ±100 for the full control effect
Outline: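 GLuc-SERCaMP-expressing SH-SY5Y cells, pretreated 16 h with compound, are challenged with thapsigargin to empty ER calcium stores; after 4 h, coelenterazine is added directly to the medium and luminescence is imaged.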

[13] = molecular target: Cytochrome P450 3A4 (Homo sapiens) (UniProt P08684); assay: qHTS Assay for Activators of Cytochrome P450 3A4 (AID 885); conditions: recombinant CYP3A4, Luciferin-PPXE luminescence, 60 min; series mostly up to 57.1 µM; note: nearly all actives have a fitted effect of over 65% in size; note: potency is the fitted concentration of half-maximal effect
Cytochrome P450 3A4 (Homo sapiens), sequence (P08684 whole entry, looked up): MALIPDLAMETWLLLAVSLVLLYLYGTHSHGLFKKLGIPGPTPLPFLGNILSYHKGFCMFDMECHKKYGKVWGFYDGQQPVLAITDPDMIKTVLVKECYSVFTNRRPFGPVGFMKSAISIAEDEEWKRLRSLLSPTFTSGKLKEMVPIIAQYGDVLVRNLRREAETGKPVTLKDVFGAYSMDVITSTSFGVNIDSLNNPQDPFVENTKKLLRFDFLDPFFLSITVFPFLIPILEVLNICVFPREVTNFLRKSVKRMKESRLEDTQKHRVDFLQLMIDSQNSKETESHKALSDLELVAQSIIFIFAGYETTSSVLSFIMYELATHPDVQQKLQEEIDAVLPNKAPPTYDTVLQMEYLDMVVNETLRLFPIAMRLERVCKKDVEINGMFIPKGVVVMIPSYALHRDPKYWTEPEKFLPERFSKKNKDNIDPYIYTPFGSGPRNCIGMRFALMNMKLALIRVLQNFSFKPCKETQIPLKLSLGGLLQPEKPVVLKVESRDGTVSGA
Outline: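 Human CYP3A4 (20 nM) with Luciferin-PPXE at 25 uM (its KM) in 200 mM KPO4; 10 min compound preincubation, then NADPH regeneration and 60 min reaction at RT. Luciferin read by luminescence; normalized to 57 uM ketoconazole full inhibition.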

[14] = AP1 Signaling Pathway (AID 357; active = well fitted curve in either direction with a large enough effect, not every such curve was filed as active); conditions: ME-180 (cervical carcinoma) AP-1-bla reporter, EGF-induced, beta-lactamase ratio, 5 h; at 7.69 µM (top of the series) unless noted
Outline: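 Titration-series screen for positive or negative modulators of EC50 EGF-induced signaling in ME-180 cells carrying an AP-1-driven beta-lactamase reporter. After 5 hours at 37 degrees Celsius, CCF4 460nm/530nm emission ratio gave %Activity; AC50 values derived.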

[15] = molecular target: Cytochrome P450 3A4 (Homo sapiens) (UniProt P08684); assay: qHTS Assay for Inhibitors and Substrates of Cytochrome P450 3A4 (AID 884); conditions: recombinant CYP3A4, Luciferin-PPXE luminescence; series mostly up to 57.1 µM; note: nearly all actives have a fitted effect of over 50% in size; note: potency is the fitted concentration of half-maximal effect
Outline: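 20 nM human CYP3A4 with 25 uM Luciferin-PPXE (at KM) in 200 mM KPO4, preincubated 10 min with compound; NADPH regeneration started a 60 min RT reaction. Luciferin detected by luminescence, normalized to 57 uM ketoconazole as full inhibition.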

[16] = molecular target: Dual specificity protein kinase CLK4 (Homo sapiens) (UniProt Q9HAZ1); assay: qHTS Assay for Inhibitors of CDC-like Kinase 4 (ADP-FP Assay) (AID 1795); conditions: Transcreener ADP fluorescence polarization; series mostly up to 50 µM;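 note: recombinant human CLK4 phosphorylating RS repeat peptide at 1 µM ATP; % is set by controls: 0 for no effect and ±100 for the full control effect; nearly all actives have a fitted effect of over 60% in size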
Outline: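 FP readout: Orange Transcreener ADP2 tracer (4 nM) plus ADP antibody, read after 30 min at room temperature. Kinase step: 6.25 nM Clk4, 100 uM RS peptide, 1 uM ATP, pH 7.5, 1 h.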

[17] = molecular target: Cytochrome P450 2C9 (Homo sapiens) (UniProt P11712); assay: qHTS Assay for Inhibitors and Substrates of Cytochrome P450 2C9 (AID 883); conditions: recombinant CYP2C9, luciferin-H luminescence, 60 min; series mostly up to 57.1 µM; note: % is set by controls: 0 for no effect and ±100 for the full control effect; nearly all actives have a fitted effect of over 60% in size
Cytochrome P450 2C9 (Homo sapiens), sequence (P11712 whole entry, looked up): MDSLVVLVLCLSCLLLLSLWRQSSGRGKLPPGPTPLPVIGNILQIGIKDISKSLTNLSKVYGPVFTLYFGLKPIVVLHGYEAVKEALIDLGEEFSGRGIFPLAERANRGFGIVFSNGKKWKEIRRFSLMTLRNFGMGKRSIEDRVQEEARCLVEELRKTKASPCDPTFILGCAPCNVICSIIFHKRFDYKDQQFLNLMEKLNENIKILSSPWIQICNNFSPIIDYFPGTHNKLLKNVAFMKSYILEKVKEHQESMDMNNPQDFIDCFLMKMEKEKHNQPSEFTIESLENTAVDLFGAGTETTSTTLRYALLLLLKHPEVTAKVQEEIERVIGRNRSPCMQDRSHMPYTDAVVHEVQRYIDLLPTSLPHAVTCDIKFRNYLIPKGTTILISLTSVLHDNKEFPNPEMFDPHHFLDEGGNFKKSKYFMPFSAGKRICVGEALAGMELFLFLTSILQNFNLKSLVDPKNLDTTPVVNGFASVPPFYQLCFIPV
Outline: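 CYP2C9 deoxyluciferin hydroxylation, 37C, 60 min with NADPH regeneration; 10nM enzyme, 100uM Luciferin-H (KM). Glo detection reagent stopped reaction; luminescence normalized to sulphaphenazole (57uM) full inhibition.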

Cc1cnc(CNc2cc(-c3cccc(C#N)c3)ncn2)cn1
active: Potency [2] 15.8 µM | Potency [9] 31.6 µM | Potency [10] 35.5 µM
inactive: Potency [1] > 11.4 µM | activity change, negative = inhibition [3] 25.8% | activity, negative = inhibition [4] 7.04% | Potency [5] > 46 µM | Potency [6] > 46 µM | Potency [7] | Potency [8] | Potency [11] | outcome [12]

CC(=O)NCCNc1ncnc2ccc(-c3ccccc3Cl)cc12
active: Potency [9] 15.8 µM | Potency [10] 15.8 µM
inactive: Potency [1] > 11.4 µM | activity change, negative = inhibition [3] -0.746% | activity, negative = inhibition [4] -1.74% | Potency [5] > 46 µM | Potency [6] > 46 µM | Potency [7] | Potency [13] | Potency [11] | outcome [12]

Cc1cccc(CNc2ncncc2-c2ccc(C(=O)N(C)C)cc2)c1
inactive: Potency [1] > 11.4 µM | activity change, negative = inhibition [14] -19% | activity change, negative = inhibition [3] 11.4% | activity, negative = inhibition [4] 1.97% | Potency [5] > 46 µM | Potency [6] > 46 µM | Potency [7] | Potency [8] | Potency [13] | Potency [9] | Potency [16] | Potency [11] | outcome [12]
active: Potency [2] 15.8 µM | Potency [15] 0.631 µM

COc1ccc2[nH]cc(CCNc3ccnc(-c4cccc(C#N)c4)n3)c2c1
inactive: Potency [1] > 11.4 µM | activity change, negative = inhibition [14] -12.9% | activity change, negative = inhibition [3] 23.2% | activity, negative = inhibition [4] -8.5% | Potency [5] > 46 µM | Potency [6] > 46 µM | Potency [7] | Potency [8] | outcome [12]
active: Potency [9] 12.6 µM | Potency [10] 12.6 µM

Cc1noc(C)c1-c1nccc(NC2CC2)n1
inactive: Potency [1] > 11.4 µM | activity change, negative = inhibition [14] 13.6% | activity change, negative = inhibition [3] 19.7% | activity, negative = inhibition [4] 1.49% | Potency [5] > 46 µM | Potency [6] > 46 µM | Potency [7] | Potency [8] | activity change, negative = inhibition [17] 3.44% [at 2.29 µM] | Potency [13] | Potency [9] | Potency [16] | Potency [11] | outcome [12]
active: Potency [2] 0.1 µM | Potency [15] 2.51 µM

COc1cccc(Cn2c(=O)c(-c3ccc(Cl)cc3)nc3cnc(N4CCN(C)CC4)nc32)c1
inactive: Potency [1] > 11.4 µM | activity change, negative = inhibition [14] 17.8% | Potency [2] | activity change, negative = inhibition [3] 23.1% | activity, negative = inhibition [4] 4.58% | Potency [5] > 9.22 µM | Potency [6] > 46 µM | Potency [7] | Potency [8] | Potency [15] | Potency [9] | Potency [16] | Potency [11] | outcome [12]
active: Potency [13] 15.8 µM
